From PubChem BioAssay
CYP2C9 act – activators of human CYP2C9; recombinant CYP2C9, luciferin-H conversion, luminescence; hits give high values; factor 1 = untreated enzyme, 0 = blocked; activation factor at 5 µM; 96,000 compounds, 1.4% hits;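 active = activation factor of 2 or more for CYP2C9 at a 5 µM dose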
Target sequence (P11712 whole entry, looked up): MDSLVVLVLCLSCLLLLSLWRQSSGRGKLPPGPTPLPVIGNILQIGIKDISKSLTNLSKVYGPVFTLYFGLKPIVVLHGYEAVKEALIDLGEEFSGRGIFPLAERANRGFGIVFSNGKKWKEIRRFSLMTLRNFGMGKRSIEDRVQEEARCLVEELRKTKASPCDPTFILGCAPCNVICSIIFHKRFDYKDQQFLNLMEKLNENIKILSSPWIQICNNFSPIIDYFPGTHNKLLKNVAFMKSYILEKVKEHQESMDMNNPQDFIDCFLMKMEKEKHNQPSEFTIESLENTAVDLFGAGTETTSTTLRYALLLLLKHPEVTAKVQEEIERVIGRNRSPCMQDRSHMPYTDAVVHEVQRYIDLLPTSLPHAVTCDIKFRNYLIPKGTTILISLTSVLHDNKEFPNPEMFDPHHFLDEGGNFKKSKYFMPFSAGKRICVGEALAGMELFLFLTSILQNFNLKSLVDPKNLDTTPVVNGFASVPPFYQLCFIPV
CYP2C19 inh – blocks human cytochrome P450 2C19; P33261; 96,000 compounds, 21% hits; CYP2C19 Supersomes, luciferin-H EGE luminescence, 30 min; inhibition, % at 5 µM;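 active = CYP2C19 inhibition above a set limit at 5 µM in the primary screen, cut at about 50% in these data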
CYP2C9 inhib – inhibitors of human CYP2C9 | P11712 | CYP2C9 Supersomes, luciferin-H conversion, luminescence | inhibition, % at 5 µM | 96,000 compounds, 20% hits | AID 777;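 active = blocking of liver enzyme CYP2C9 beyond about 50% at 5 µM, limit read from the data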
CYP2C19 act – activators of human cytochrome P450 2C19; P33261; recombinant CYP2C19, luciferin-H EGE luminescence; hits give high values; 0 = fully inhibited enzyme, 1 = untreated enzyme; activation factor at 5 µM; 96,000 tested, under 10 active;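 active = activation factor of at least 2 at 5 µM in the primary screen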
PTK2B oligo ant – blocks oligomerization of human Pyk2 in cells; Q14289; Q293 cells, Pyk2 FERM NanoBiT luminescence; hits give low values; z-score (the deposit names both 25 µM and 10 µM); 99,000 compounds, 0.83% hits; AID 1347419;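 active = Z-score of -3 or lower, scaled per plate to the spread of control and sample wells; inactive = z-score above -3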;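 also: negative z-score means lost luminescence so less FERM oligomerization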
Large screens that a line does not name were inactive. Compounds with a hit are over-represented: about 28% of the library has one in this group of screens.

CC(=O)COc1ccc2c(C)c(C)c(=O)oc2c1	none
CCn1cc(C(=O)NCc2ccc3c(c2)OCO3)c(=O)c2cc(F)c(N3CCN(C(=O)c4ccco4)CC3)cc21	CYP2C9 inhib 58
COc1ccc(CCn2c(-c3ccco3)nc3nc4ccccc4nc32)cc1	CYP2C19 inh 83, CYP2C9 inhib 82
COc1c(C)cccc1C(=O)Nc1ccc(CN2CCCCC2)cc1	none
CC1CC(C)CN(C(=O)c2ccccc2Nc2ccc(SC(F)F)cc2)C1 (stereo not drawn)	CYP2C19 inh 81, CYP2C9 inhib 76
CN(C)CCN1C(=O)C(=O)/C(=C(/O)c2ccc(F)cc2)C1c1ccccc1F (stereo not drawn)	none
Cc1ccc(S(=O)(=O)NC2CCCc3ccccc32)cc1C (stereo not drawn)	none
COc1ccc2nc(NC(=O)c3cccc(OCc4c(C)noc4C)c3)sc2c1	none
COc1ccccc1-c1cc2nc(C)c(CCC(=O)NCc3ccco3)c(C)n2n1	none (no result: PTK2B oligo ant)
O=[N+]([O-])c1cc(-n2cnnn2)ccc1N1CCC(Cc2ccccc2)CC1	CYP2C9 inhib 62
O=C(COC(=O)CCc1ccccc1)Nc1ncc(Cl)cc1Cl	CYP2C19 inh 54.5
Cc1cc(Cl)ccc1OCC(=O)N1CCCCC1	CYP2C19 inh 87.5
Oc1ccc(Cl)cc1C1=NCCNC(C(F)(F)C(F)F)=C1	none
Cn1c(SCC(=O)C(C)(C)C)nnc1-c1ccncc1	CYP2C19 inh 86.7, CYP2C9 inhib 63.0
CCN(CC)S(=O)(=O)c1cc(C(=O)NC2CCCCC2)ccc1C	CYP2C9 inhib 64.9
CC(=O)C1=C(O)C(=O)N(Cc2ccccc2)C1c1ccco1 (stereo not drawn)	none
Cc1csc(NC(=O)CSc2ncnc3c2cnn3-c2ccccc2Cl)n1	CYP2C19 inh 89.5, CYP2C9 inhib 90.0
CCCCCn1c(C(Cc2ccccc2)NC(C)=O)nc2ccccc21 (stereo not drawn)	CYP2C19 inh 73.6 (no result: PTK2B oligo ant)
O=C(Nc1ccncc1)c1cn(-c2ccccc2)nc1-c1cccs1	CYP2C19 inh 93.6, CYP2C9 inhib 92.8
Clc1ccc(NCc2nncn2-c2ccccc2)cc1	CYP2C19 inh 98
COc1ccc(N(C(=O)c2ccco2)S(=O)(=O)c2cccs2)cc1	CYP2C9 inhib 50
Nc1nc2n(c1C(=O)c1ccccc1)CCC2	none
NCCc1nnc(SCc2ccc(F)cc2)o1	CYP2C19 inh 90, CYP2C9 inhib 75
Cn1c(NC(=O)c2ccc(Br)o2)cc(=O)n(C)c1=O	none
COc1ccccc1NC(=O)c1csc2c1CCCC2	CYP2C9 act 2.4
Cc1ccc(NC(=O)CCC(=O)NNC(=O)c2cccc([N+](=O)[O-])c2)cc1C	none
CC(C)(C)OC(=O)N1CCC[C@H]1c1nnc(SCc2c(Cl)cccc2Cl)o1	CYP2C19 inh 71, CYP2C9 inhib 78
C=CCn1c(=O)c2c(C)c(C)sc2n2c(Nc3ccccc3)nnc12	PTK2B oligo ant -3.03
c1ccc(N2CCN(Cc3ccnc4ccccc34)CC2)cc1	CYP2C19 inh 64.4
C/C(N)=C(/C#N)C(=O)CSc1nnc(Nc2cccc(C)c2C)s1	CYP2C19 inh 66, CYP2C9 inhib 66
COC(=O)c1ccc(C2C(Oc3ccccc3)C(=O)N2CCc2ccc(OC)c(OC)c2)cc1 (stereo not drawn)	none
O=C(Nc1nc(-c2ccccc2)cs1)NC1CCCCC1	none
Cc1ccc(C(C(=O)NCc2ccc(F)cc2)N(C(=O)c2csnn2)C2CC2)o1 (stereo not drawn)	none
CCOc1ccc(NC(=O)CSCc2cnn(-c3ccccc3)c2-n2cccc2)cc1	CYP2C19 inh 98, CYP2C9 inhib 94
Cc1ccsc1C(=O)Nc1ccc(C(=O)O)cc1	CYP2C19 inh 92, CYP2C9 inhib 57
Cn1nnnc1SCc1nnc(-c2ccc(F)cc2)o1	none
O=C(c1ccco1)N1CCN(C(=O)C2CCN(S(=O)(=O)Cc3ccccc3)CC2)CC1	none
Cc1ccc(-c2nnn(CC(=O)N(c3ccccc3)C(C(=O)NC(C)(C)C)c3cccs3)n2)o1 (stereo not drawn)	none (no result: CYP2C9 act, CYP2C19 inh, CYP2C9 inhib, CYP2C19 act)
O=C(Nc1ccc2c(c1)CCC2)C1COc2ccccc2O1 (stereo not drawn)	CYP2C19 inh 95
CCOC(=O)c1c(NC(=O)c2nc3n(n2)C(C(F)F)CC(C)N3)sc2c1CCCC2 (stereo not drawn)	none
Cc1ccc(C(=O)CN2/C(=C(\O)c3ccccc3)C(=O)c3ccccc3S2(=O)=O)c(C)c1	CYP2C9 inhib 69.3
O=C(O)CCCC(=O)N1CC(=O)Nc2ccccc21	none
O=C(NNc1ccc([N+](=O)[O-])cc1)C12CC3CC(CC(C3)C1)C2	none
CCCCCn1c(=O)[nH]c2cc(C(=O)NCc3ccco3)ccc2c1=O	none
CN(C)CCCNc1oc(-c2ccc(Cl)cc2)nc1C#N	none (no result: CYP2C9 act, CYP2C19 inh, CYP2C9 inhib, CYP2C19 act)
c1ccc(-n2ncc3c(N4CCN(c5ccccn5)CC4)nc(N4CCCCCC4)nc32)cc1	none
CCSc1nnc(NC(=O)c2nn(C(C)C)c(=O)c3ccccc23)s1	none
Cc1cc2n(n1)C(c1c[nH]c3ccccc13)Nc1ccccc1-2 (stereo not drawn)	CYP2C9 inhib 81
Cc1nnc(SCC(=O)NCc2cccs2)n1-c1ccccc1	none
O=C(CN(c1ccc(F)cc1)S(=O)(=O)c1ccc2c(c1)OCCO2)NCc1ccccn1	CYP2C19 inh 95.1, CYP2C9 inhib 64.4
CCn1c(C)cc(=S)c2ccccc21	none
O=C(/C=C/Nc1ccccc1Br)c1ccccn1	none
CC(C)c1nc(N2CCCC2)c(C#N)c2c1CCCC2	CYP2C19 inh 53.8, CYP2C9 inhib 54.6
CC1CCCCN1S(=O)(=O)c1ccc(S(=O)(=O)N(Cc2ccccc2)Cc2ccco2)cc1 (stereo not drawn)	none (no result: CYP2C9 act, CYP2C19 inh, CYP2C9 inhib, CYP2C19 act)
O=C(Nc1ccccc1N(C(=O)c1ccco1)S(=O)(=O)c1cccs1)c1ccco1	CYP2C9 inhib 75
COc1ccc2nc(NC(=O)C3CCCN3S(=O)(=O)c3ccc(C)cc3)sc2c1 (stereo not drawn)	CYP2C19 inh 67.9
COc1ccc(C(=O)NCc2ccccc2OC)c(OC)c1	CYP2C9 act 2.6, CYP2C19 inh 55.6
COc1ccc(C(=O)N2CCCC(c3nc(-c4cc(OC)c(OC)c(OC)c4)no3)C2)cc1 (stereo not drawn)	CYP2C9 inhib 65.7
O=C1C2CC=C(Cl)CC2C(=O)N1CCCCCCN1C(=O)C2CC=C(Cl)CC2C1=O (stereo not drawn)	CYP2C19 inh 75, CYP2C9 inhib 82
O=C(N/N=C/c1ccccc1Br)c1ccc(CSc2cccc3cccnc23)cc1	CYP2C9 inhib 50
CCCCCCC1CCC(C(=O)NC(CCSC)C(=O)NC(C(=O)OC)C(C)C)CC1 (stereo not drawn)	CYP2C19 inh 86
N#Cc1cccc(-n2nnnc2-c2ccc3c(c2)OCO3)c1	CYP2C19 inh 97
O=C(NCc1ccc(F)cc1)C1CCC(=O)N1C1CCCCC1 (stereo not drawn)	none
Cc1ccc(-n2ncc3c(=O)n(CC(=O)Nc4cccc(Cl)c4)cnc32)cc1C	none
